From ChEMBL document CHEMBL1961873, “Compounds: GSK PKIS; Assays: Nanosyn kinase panel” (2012)
Where “and” joins values, the source holds several entries; their conditions need not be identical. Equal values may be shown once.

Key:
[1] = molecular target: Mitogen-activated protein kinase kinase kinase kinase 4 (Homo sapiens) (UniProt O95819); settings: at 1 µM;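 further: reported figure is an averaged inhibition value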
[2] = molecular target: Dual specificity mitogen-activated protein kinase kinase 1 (Homo sapiens) (UniProt Q02750); settings: at 0.1 µM
[3] = molecular target: Dual specificity mitogen-activated protein kinase kinase 1 (Homo sapiens) (UniProt Q02750); settings: at 1 µM
[4] = molecular target: Misshapen-like kinase 1 (Homo sapiens) (UniProt Q8N4C8); settings: at 0.1 µM
[5] = molecular target: Misshapen-like kinase 1 (Homo sapiens) (UniProt Q8N4C8); settings: at 1 µM
[6] = molecular target: T1, Serine/threonine-protein kinase 4 (Homo sapiens) (UniProt Q13043); settings: at 0.1 µM
T1 sequence (whole entry): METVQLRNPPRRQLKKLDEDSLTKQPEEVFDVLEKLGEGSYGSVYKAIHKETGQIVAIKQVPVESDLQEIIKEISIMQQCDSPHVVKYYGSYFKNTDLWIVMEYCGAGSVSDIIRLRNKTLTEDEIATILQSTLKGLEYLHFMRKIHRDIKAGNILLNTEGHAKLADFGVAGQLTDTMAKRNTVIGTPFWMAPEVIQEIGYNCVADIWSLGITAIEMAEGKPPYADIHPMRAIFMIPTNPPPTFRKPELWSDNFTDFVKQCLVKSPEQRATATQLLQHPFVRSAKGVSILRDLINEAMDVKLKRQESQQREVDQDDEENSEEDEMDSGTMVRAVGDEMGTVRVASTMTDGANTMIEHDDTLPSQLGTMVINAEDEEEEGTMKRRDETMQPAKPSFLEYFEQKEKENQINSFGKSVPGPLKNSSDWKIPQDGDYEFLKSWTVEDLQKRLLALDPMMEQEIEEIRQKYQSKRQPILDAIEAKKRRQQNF

[7] = molecular target: T1, Serine/threonine-protein kinase 4 (Homo sapiens); settings: at 1 µM
[8] = molecular target: T2, Serine/threonine-protein kinase 3 (Homo sapiens) (UniProt Q13188); settings: at 0.1 µM
T2 sequence (whole entry): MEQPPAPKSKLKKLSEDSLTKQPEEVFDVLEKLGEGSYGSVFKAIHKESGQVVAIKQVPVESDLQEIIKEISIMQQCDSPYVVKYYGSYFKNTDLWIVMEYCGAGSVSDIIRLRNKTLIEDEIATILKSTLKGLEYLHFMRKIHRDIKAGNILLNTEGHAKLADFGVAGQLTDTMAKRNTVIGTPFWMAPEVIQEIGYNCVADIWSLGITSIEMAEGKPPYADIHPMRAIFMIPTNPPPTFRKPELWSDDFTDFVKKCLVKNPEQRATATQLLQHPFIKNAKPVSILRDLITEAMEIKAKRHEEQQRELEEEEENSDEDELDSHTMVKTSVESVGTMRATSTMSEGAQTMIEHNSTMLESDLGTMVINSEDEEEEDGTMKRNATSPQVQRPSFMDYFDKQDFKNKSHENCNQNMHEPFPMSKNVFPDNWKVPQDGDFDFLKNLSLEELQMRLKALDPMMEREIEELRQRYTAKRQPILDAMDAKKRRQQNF

[9] = molecular target: T2, Serine/threonine-protein kinase 3 (Homo sapiens); settings: at 1 µM
[10] = molecular target: Serine/threonine-protein kinase 26 (Homo sapiens) (UniProt Q9P289); settings: at 0.1 µM
[11] = molecular target: Serine/threonine-protein kinase 26 (Homo sapiens) (UniProt Q9P289); settings: at 1 µM
[12] = molecular target: Serine/threonine-protein kinase PAK 1 (Homo sapiens) (UniProt Q13153); settings: at 0.1 µM
[13] = molecular target: Serine/threonine-protein kinase PAK 1 (Homo sapiens) (UniProt Q13153); settings: at 1 µM
[14] = molecular target: Serine/threonine-protein kinase PAK 2 (Homo sapiens) (UniProt Q13177); settings: at 0.1 µM
[15] = molecular target: Serine/threonine-protein kinase PAK 2 (Homo sapiens) (UniProt Q13177); settings: at 1 µM
[16] = molecular target: Serine/threonine-protein kinase PAK 3 (Homo sapiens) (UniProt O75914); settings: at 0.1 µM
[17] = molecular target: Serine/threonine-protein kinase PAK 3 (Homo sapiens) (UniProt O75914); settings: at 1 µM
[18] = molecular target: Serine/threonine-protein kinase PAK 5 (Homo sapiens) (UniProt Q9P286); settings: at 0.1 µM
[19] = molecular target: Serine/threonine-protein kinase PAK 5 (Homo sapiens) (UniProt Q9P286); settings: at 1 µM
[20] = molecular target: Serine/threonine-protein kinase PAK 6 (Homo sapiens) (UniProt Q9NQU5); settings: at 0.1 µM;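 further: mean PAK6 inhibition reported from the GSK PKIS screen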
Serine/threonine-protein kinase PAK 6 (Homo sapiens), sequence (Q9NQU5 whole entry, looked up): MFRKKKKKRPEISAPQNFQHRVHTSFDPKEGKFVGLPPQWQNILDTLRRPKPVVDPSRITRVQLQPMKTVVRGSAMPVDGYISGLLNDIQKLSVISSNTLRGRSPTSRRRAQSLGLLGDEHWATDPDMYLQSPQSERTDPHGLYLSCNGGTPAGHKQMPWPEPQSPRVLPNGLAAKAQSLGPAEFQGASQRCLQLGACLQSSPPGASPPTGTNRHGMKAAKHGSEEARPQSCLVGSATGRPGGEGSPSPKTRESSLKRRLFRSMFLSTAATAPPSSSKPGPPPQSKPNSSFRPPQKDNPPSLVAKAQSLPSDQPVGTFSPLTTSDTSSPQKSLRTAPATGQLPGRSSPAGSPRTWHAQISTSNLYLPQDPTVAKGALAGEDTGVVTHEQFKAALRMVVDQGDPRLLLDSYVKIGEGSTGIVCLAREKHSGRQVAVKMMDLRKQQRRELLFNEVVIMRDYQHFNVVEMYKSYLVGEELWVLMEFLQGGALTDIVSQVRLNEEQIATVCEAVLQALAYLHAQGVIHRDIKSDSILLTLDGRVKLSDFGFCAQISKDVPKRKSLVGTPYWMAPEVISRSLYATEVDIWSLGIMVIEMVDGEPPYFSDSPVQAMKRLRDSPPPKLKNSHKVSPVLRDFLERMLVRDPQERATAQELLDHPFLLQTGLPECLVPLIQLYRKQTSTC

Serine/threonine-protein kinase PAK 1 (Homo sapiens), sequence (Q13153 whole entry): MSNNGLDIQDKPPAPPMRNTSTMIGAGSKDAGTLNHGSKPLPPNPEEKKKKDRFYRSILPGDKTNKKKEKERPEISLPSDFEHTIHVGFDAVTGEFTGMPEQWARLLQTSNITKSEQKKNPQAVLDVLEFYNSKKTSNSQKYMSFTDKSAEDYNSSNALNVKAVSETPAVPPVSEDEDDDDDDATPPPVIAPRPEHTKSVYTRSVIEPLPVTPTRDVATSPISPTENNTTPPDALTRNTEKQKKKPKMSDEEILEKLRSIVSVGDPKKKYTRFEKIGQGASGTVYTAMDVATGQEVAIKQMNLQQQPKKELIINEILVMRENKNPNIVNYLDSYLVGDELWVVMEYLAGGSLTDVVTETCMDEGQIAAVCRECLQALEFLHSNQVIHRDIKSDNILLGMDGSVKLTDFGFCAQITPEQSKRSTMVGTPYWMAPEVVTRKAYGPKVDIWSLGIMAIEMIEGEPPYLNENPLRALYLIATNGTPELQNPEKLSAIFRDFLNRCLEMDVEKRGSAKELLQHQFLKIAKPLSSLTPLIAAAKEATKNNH
Misshapen-like kinase 1 (Homo sapiens), sequence (Q8N4C8 whole entry, looked up): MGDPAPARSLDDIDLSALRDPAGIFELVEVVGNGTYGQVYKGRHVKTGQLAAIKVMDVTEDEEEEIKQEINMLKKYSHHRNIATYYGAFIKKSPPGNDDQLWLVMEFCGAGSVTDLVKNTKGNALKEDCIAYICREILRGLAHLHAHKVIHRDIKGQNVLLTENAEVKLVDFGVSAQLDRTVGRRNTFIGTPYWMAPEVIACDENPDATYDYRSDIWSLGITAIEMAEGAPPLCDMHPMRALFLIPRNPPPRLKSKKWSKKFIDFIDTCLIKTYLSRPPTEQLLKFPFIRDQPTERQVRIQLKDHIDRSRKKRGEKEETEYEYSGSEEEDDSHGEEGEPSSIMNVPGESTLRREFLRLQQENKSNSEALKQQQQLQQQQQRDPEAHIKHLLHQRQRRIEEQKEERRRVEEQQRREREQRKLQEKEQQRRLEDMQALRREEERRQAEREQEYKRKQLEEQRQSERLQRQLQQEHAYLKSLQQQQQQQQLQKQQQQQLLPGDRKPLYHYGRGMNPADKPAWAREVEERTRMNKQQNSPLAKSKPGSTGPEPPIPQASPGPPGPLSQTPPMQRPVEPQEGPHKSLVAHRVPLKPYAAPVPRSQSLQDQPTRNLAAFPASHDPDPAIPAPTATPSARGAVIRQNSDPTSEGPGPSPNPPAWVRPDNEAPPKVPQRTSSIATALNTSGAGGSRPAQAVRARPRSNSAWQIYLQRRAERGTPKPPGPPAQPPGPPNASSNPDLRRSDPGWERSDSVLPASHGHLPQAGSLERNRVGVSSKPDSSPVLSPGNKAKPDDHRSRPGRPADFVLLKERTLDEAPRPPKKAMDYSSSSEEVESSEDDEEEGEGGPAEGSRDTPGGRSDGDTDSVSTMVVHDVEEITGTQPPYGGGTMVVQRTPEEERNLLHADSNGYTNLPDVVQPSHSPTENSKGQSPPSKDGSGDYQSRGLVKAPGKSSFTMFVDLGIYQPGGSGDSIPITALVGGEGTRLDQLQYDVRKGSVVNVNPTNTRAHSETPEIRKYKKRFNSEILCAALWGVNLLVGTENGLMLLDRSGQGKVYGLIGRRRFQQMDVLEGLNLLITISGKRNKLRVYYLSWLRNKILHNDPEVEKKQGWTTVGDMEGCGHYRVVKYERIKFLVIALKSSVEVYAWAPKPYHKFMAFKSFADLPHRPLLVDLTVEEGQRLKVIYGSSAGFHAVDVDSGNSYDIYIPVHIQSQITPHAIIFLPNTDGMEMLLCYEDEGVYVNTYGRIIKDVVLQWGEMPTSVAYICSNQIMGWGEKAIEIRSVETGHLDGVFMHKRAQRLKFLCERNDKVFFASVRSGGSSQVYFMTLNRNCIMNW
Serine/threonine-protein kinase 26 (Homo sapiens), sequence (Q9P289 2-416 limits assumed): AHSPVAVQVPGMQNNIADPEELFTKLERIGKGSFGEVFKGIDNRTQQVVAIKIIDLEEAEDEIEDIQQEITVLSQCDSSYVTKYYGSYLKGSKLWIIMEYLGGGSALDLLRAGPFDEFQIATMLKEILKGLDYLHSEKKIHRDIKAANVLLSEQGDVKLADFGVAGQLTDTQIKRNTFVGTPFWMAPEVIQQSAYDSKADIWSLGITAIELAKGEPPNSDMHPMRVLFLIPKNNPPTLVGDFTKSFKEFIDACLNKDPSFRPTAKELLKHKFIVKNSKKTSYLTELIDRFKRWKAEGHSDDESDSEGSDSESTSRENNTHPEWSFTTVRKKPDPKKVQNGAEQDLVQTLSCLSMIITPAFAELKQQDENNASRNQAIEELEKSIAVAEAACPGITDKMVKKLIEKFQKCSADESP
Serine/threonine-protein kinase PAK 3 (Homo sapiens), sequence (O75914 whole entry, looked up): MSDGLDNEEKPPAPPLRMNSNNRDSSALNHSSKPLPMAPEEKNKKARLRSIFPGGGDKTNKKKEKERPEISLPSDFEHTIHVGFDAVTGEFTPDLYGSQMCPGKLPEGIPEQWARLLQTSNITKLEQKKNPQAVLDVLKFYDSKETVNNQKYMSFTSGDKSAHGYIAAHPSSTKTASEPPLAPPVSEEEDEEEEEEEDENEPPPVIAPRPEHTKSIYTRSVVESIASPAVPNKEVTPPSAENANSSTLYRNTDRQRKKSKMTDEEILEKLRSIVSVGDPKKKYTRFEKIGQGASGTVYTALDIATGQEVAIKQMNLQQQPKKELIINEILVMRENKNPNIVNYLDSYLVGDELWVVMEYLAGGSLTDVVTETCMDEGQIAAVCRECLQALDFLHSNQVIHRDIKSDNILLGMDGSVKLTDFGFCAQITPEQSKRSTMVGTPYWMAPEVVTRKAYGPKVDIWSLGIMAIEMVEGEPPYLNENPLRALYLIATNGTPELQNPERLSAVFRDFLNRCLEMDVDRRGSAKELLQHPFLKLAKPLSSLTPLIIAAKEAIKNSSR
Mitogen-activated protein kinase kinase kinase kinase 4 (Homo sapiens), sequence (O95819 2-1239 limits assumed): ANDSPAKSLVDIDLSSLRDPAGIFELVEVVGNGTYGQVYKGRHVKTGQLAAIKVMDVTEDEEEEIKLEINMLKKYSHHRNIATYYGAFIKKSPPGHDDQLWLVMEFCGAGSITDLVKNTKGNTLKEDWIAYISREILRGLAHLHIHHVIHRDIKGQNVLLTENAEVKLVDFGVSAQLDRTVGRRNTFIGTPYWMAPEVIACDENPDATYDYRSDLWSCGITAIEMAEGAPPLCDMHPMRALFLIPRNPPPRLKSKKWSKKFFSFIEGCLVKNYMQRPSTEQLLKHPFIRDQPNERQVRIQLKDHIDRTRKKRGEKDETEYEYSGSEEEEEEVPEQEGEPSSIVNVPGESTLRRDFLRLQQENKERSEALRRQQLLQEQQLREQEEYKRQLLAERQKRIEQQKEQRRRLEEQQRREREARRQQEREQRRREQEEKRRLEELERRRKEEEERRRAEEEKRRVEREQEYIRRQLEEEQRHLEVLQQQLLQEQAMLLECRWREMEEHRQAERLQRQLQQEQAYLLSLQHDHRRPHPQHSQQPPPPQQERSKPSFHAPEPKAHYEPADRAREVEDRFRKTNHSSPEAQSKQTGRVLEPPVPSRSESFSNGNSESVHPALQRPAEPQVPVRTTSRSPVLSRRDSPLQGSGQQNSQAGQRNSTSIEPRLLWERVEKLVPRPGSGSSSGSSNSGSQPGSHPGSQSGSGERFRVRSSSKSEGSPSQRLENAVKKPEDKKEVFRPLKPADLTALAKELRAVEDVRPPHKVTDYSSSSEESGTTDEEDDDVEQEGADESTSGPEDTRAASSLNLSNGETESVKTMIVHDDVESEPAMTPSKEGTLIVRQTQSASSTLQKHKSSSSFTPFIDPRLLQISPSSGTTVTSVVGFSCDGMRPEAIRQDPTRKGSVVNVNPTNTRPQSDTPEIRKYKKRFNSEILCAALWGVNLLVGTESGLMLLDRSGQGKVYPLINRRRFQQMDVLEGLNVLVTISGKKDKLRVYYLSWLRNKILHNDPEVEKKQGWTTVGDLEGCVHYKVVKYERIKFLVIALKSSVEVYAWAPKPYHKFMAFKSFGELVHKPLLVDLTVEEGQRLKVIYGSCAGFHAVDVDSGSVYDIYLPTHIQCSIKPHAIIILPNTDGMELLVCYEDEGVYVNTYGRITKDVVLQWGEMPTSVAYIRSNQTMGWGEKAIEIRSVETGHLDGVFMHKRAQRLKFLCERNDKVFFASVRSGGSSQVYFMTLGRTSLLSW

What does the source list for `CNC(=O)c1sc(-n2cnc3cc(OC)c(OC)cc32)cc1OCc1ccccc1C(F)(F)F`?
inhibition [1]: 12.2%; inhibition [2]: 3.14%; inhibition [3]: 3.6%; inhibition [4]: 9.53%; inhibition [5]: 12.2%; inhibition [6]: 2.47%; inhibition [7]: 3.85%; inhibition [8]: 5.34%; inhibition [9]: 7.16%; inhibition [10]: -0.27%; inhibition [11]: 4.9%; inhibition [12]: 2.95%; inhibition [13]: 1.15%; inhibition [14]: 0.12%; inhibition [15]: 0.57%; inhibition [16]: 4.1%; inhibition [17]: 2.98%; inhibition [18]: 1.27%; inhibition [19]: 0.17%; inhibition [20]: -2.28%

For `NS(=O)(=O)c1cccc(N/C=C2\C(=O)Nc3ccccc32)c1`, which inhibition [1] is on record?
Its inhibition is 78.2%.

And the inhibition [2]?
The inhibition was 4.87%.

And the inhibition [3]?
The inhibition was 5.35%.

What about the inhibition [4] of the same molecule?
Its inhibition is 18.4%.

And the inhibition [5]?
Its inhibition is 70.2%.

What about the inhibition [6] of the same molecule?
The inhibition was 7.24%.

What about the inhibition [7] of the same molecule?
The inhibition was 26.1%.

And the inhibition [8]?
The inhibition was 5.78%.

And the inhibition [9]?
The inhibition was 21.2%.

And the inhibition [10]?
The inhibition was -1.63%.

And the inhibition [11]?
The inhibition was -1.86%.

What about the inhibition [12] of the same molecule?
Its inhibition is 5.24%.

What about the inhibition [13] of the same molecule?
The inhibition was 8.78%.

And the inhibition [14]?
The inhibition was 1.76%.

And the inhibition [15]?
Its inhibition is 2.04%.

And the inhibition [16]?
The inhibition was 4.81%.

What about the inhibition [17] of the same molecule?
Its inhibition is 4.94%.

What about the inhibition [18] of the same molecule?
Its inhibition is -8.13%.

And the inhibition [19]?
Its inhibition is -8.7%.

And the inhibition [20]?
Its inhibition is 3.85%.

How did the inhibition [1] turn out when `CCCNc1cccc(-n2ncc3c(N/N=C/c4ccncc4)ncnc32)c1` was run?
Its inhibition is 44.1%.

What about the inhibition [2] of the same molecule?
Its inhibition is 1.7%.

What about the inhibition [3] of the same molecule?
Its inhibition is 2.07%.

What about the inhibition [4] of the same molecule?
Its inhibition is 5.44%.

What about the inhibition [5] of the same molecule?
Its inhibition is 35.9%.

What about the inhibition [6] of the same molecule?
Its inhibition is 4.12%.

What about the inhibition [7] of the same molecule?
The inhibition was 12.3%.

And the inhibition [8]?
Its inhibition is 5.92%.

What about the inhibition [9] of the same molecule?
The inhibition was 9.89%.

What about the inhibition [10] of the same molecule?
Its inhibition is 1.77%.

What about the inhibition [11] of the same molecule?
The inhibition was -1.3%.

And the inhibition [12]?
Its inhibition is -0.99%.

And the inhibition [13]?
The inhibition was -0.69%.

What about the inhibition [14] of the same molecule?
Its inhibition is 0.12%.

What about the inhibition [15] of the same molecule?
Its inhibition is -0.31%.

And the inhibition [16]?
The inhibition was 1.59%.

What about the inhibition [17] of the same molecule?
Its inhibition is 1.61%.

What about the inhibition [18] of the same molecule?
Its inhibition is 8.4%.

What about the inhibition [19] of the same molecule?
Its inhibition is 5.05%.

What about the inhibition [20] of the same molecule?
Its inhibition is 16.9%.

With `CS(=O)(=O)CCNCc1ccc(-c2ccc3ncnc(Nc4ccc(OCc5ccccc5)cc4)c3c2)o1` as the molecule, how does the inhibition [1] read?
The inhibition was 6.76%.

And the inhibition [2]?
Its inhibition is 2.75%.

What about the inhibition [3] of the same molecule?
The inhibition was 2.72%.

What about the inhibition [4] of the same molecule?
Its inhibition is 5.38%.

What about the inhibition [5] of the same molecule?
Its inhibition is 5.67%.

And the inhibition [6]?
The inhibition was 3.24%.

And the inhibition [7]?
The inhibition was 3.52%.

And the inhibition [8]?
The inhibition was 5.36%.

And the inhibition [9]?
Its inhibition is 3.74%.

And the inhibition [10]?
Its inhibition is 0.02%.

And the inhibition [11]?
Its inhibition is 1.34%.

And the inhibition [12]?
The inhibition was 6.85%.

What about the inhibition [13] of the same molecule?
The inhibition was 5.65%.

What about the inhibition [14] of the same molecule?
Its inhibition is 0.34%.

And the inhibition [15]?
The inhibition was -0.94%.

What about the inhibition [16] of the same molecule?
The inhibition was 3.86%.

And the inhibition [17]?
The inhibition was 3.33%.

What about the inhibition [18] of the same molecule?
The inhibition was 3.91%.

And the inhibition [19]?
The inhibition was 2.57%.

And the inhibition [20]?
The inhibition was -3.53%.

How did the inhibition [1] turn out when `c1cnn2ncc(-c3ccnc(NCCCN4CCOCC4)n3)c2c1` was run?
Its inhibition is 8.87%.

And the inhibition [2]?
The inhibition was 4.91%.

What about the inhibition [3] of the same molecule?
Its inhibition is 3.9%.

What about the inhibition [4] of the same molecule?
The inhibition was 4.95%.

And the inhibition [5]?
The inhibition was 12.1%.

What about the inhibition [6] of the same molecule?
Its inhibition is 2.04%.

What about the inhibition [7] of the same molecule?
The inhibition was 1.9%.

And the inhibition [8]?
Its inhibition is 3.76%.

What about the inhibition [9] of the same molecule?
Its inhibition is 2.29%.

What about the inhibition [10] of the same molecule?
The inhibition was -1.84%.

And the inhibition [11]?
The inhibition was -2.39%.

What about the inhibition [12] of the same molecule?
Its inhibition is 6.37%.

What about the inhibition [13] of the same molecule?
The inhibition was 4.03%.

And the inhibition [14]?
Its inhibition is 1.39%.

And the inhibition [15]?
The inhibition was 0.34%.

What about the inhibition [16] of the same molecule?
The inhibition was 3.11%.

And the inhibition [17]?
The inhibition was 3.78%.

What about the inhibition [18] of the same molecule?
The inhibition was 2.65%.

What about the inhibition [19] of the same molecule?
Its inhibition is 1.01%.

What about the inhibition [20] of the same molecule?
The inhibition was -0.41%.

Which inhibition [1] does the source give for `Nc1nccc(-c2c(-c3ccc(F)cc3)ncn2C2CCNCC2)n1` here?
The inhibition was 11.7% and 20.6%.

What about the inhibition [2] of the same molecule?
The inhibition was -1.59% and 0.76%.

And the inhibition [3]?
Its inhibition is 1.41% and 5.84%.

And the inhibition [4]?
The inhibition was -0.88% and 2.53%.

What about the inhibition [5] of the same molecule?
The inhibition was 6.74% and 17%.

And the inhibition [6]?
Its inhibition is -3.42% and 0.28%.

And the inhibition [7]?
The inhibition was -0.43% and 1.1%.

And the inhibition [8]?
The inhibition was -3.39% and 1.21%.

What about the inhibition [9] of the same molecule?
The inhibition was 1.14% and 0.77%.

And the inhibition [10]?
Its inhibition is 0.83% and -0.54%.

And the inhibition [11]?
The inhibition was 5.19% and 1.66%.

And the inhibition [12]?
The inhibition was -3.53% and -3.93%.

What about the inhibition [13] of the same molecule?
The inhibition was -2.75% and -0.14%.

What about the inhibition [14] of the same molecule?
Its inhibition is -3.09% and 0.25%.

What about the inhibition [15] of the same molecule?
Its inhibition is -2.02% and 1.56%.

What about the inhibition [16] of the same molecule?
The inhibition was -4.58% and -1.23%.

And the inhibition [17]?
The inhibition was -3.86% and -0.28%.

What about the inhibition [18] of the same molecule?
Its inhibition is -9.21% and 0.56%.

What about the inhibition [19] of the same molecule?
Its inhibition is -3.77% and 2.85%.

And the inhibition [20]?
Its inhibition is -8.03% and 2.08%.
